Measured values taken from PMC11102866, “Nucleosome-bound NR5A2 structure reveals pioneer factor mechanism by DNA minor groove anchor competition”.

Tests used:
[1] = molecular target: NR5A2 wild type;histone octamer (Homo sapiens;, UniProt O00482;C0HKE1;Q6ZWY9;P84244;P62806 1-541;2-130;2-126;2-136;2-103, |); experiment: SeEN-seq (EMSA of nucleosome library followed by sequencing); 0.8 uM human NR5A2; 20 mM Tris-HCl pH 7.5, 120 mM NaCl, 1 mM MgCl2, 10 uM ZnCl2, 1 mM DTT, 100 ug/ml BSA, room temperature, 30 min; 0.1 uM nucleosome library; high values mean tight binding
[2] = molecular target: mouse Nr5a2 wild type;histone octamer (Mus musculus;, UniProt P45448;C0HKE1;Q6ZWY9;P84244;P62806 1-560;2-130;2-126;2-136;2-103, |); experiment: SeEN-seq (EMSA of nucleosome library followed by sequencing); 1.2 uM mouse Nr5a2; 20 mM Tris-HCl pH 7.5, 120 mM NaCl, 1 mM MgCl2, 10 uM ZnCl2, 1 mM DTT, 100 ug/ml BSA, room temperature, 30 min; 0.1 uM nucleosome library; high values mean tight binding

Binder	binding signal [1]	binding signal [2]
48 (nucleosome, reconstituted with mouse histones H2A, H2B, H3.3 and H4) DNA 1: ATCCTGGAGAATCCCGGTGCCGAGGCCGCTCAATTGGTCGTAGACAGCTCTCAAGGCCATTAAACGCACGTACGCGCTGTCCCCCGCGTTTTAACCGCCAAGGGGATTACTCCCTAGTCTCCAGGCACGTGTCAGATATATACATCCTGTGAT DNA 2: ATCACAGGATGTATATATCTGACACGTGCCTGGAGACTAGGGAGTAATCCCCTTGGCGGTTAAAACGCGGGGGACAGCGCGTACGTGCGTTTAATGGCCTTGAGAGCTGTCTACGACCAATTGAGCGGCCTCGGCACCGGGATTCTCCAGGAT	0.867 log2 enrichment (bound/unbound, relative to Widom 601)	0.815 log2 enrichment (bound/unbound, relative to Widom 601)
50 (nucleosome, reconstituted with mouse histones H2A, H2B, H3.3 and H4) DNA 1: ATCCTGGAGAATCCCGGTGCCGAGGCCGCTCAATTGGTCGTAGACAGCTCTATCAAGGCCAAAACGCACGTACGCGCTGTCCCCCGCGTTTTAACCGCCAAGGGGATTACTCCCTAGTCTCCAGGCACGTGTCAGATATATACATCCTGTGAT DNA 2: ATCACAGGATGTATATATCTGACACGTGCCTGGAGACTAGGGAGTAATCCCCTTGGCGGTTAAAACGCGGGGGACAGCGCGTACGTGCGTTTTGGCCTTGATAGAGCTGTCTACGACCAATTGAGCGGCCTCGGCACCGGGATTCTCCAGGAT	0.992 log2 enrichment (bound/unbound, relative to Widom 601)	1.01 log2 enrichment (bound/unbound, relative to Widom 601)
52 (nucleosome, reconstituted with mouse histones H2A, H2B, H3.3 and H4) DNA 1: ATCCTGGAGAATCCCGGTGCCGAGGCCGCTCAATTGGTCGTAGACAGCTCTAGCTCAAGGCCAACGCACGTACGCGCTGTCCCCCGCGTTTTAACCGCCAAGGGGATTACTCCCTAGTCTCCAGGCACGTGTCAGATATATACATCCTGTGAT DNA 2: ATCACAGGATGTATATATCTGACACGTGCCTGGAGACTAGGGAGTAATCCCCTTGGCGGTTAAAACGCGGGGGACAGCGCGTACGTGCGTTGGCCTTGAGCTAGAGCTGTCTACGACCAATTGAGCGGCCTCGGCACCGGGATTCTCCAGGAT	0.917 log2 enrichment (bound/unbound, relative to Widom 601)	1.16 log2 enrichment (bound/unbound, relative to Widom 601)
47 (nucleosome, reconstituted with mouse histones H2A, H2B, H3.3 and H4) DNA 1: ATCCTGGAGAATCCCGGTGCCGAGGCCGCTCAATTGGTCGTAGACAGCTTCAAGGCCACTTAAACGCACGTACGCGCTGTCCCCCGCGTTTTAACCGCCAAGGGGATTACTCCCTAGTCTCCAGGCACGTGTCAGATATATACATCCTGTGAT DNA 2: ATCACAGGATGTATATATCTGACACGTGCCTGGAGACTAGGGAGTAATCCCCTTGGCGGTTAAAACGCGGGGGACAGCGCGTACGTGCGTTTAAGTGGCCTTGAAGCTGTCTACGACCAATTGAGCGGCCTCGGCACCGGGATTCTCCAGGAT	1.01 log2 enrichment (bound/unbound, relative to Widom 601)	1.07 log2 enrichment (bound/unbound, relative to Widom 601)
58 (nucleosome, reconstituted with mouse histones H2A, H2B, H3.3 and H4) DNA 1: ATCCTGGAGAATCCCGGTGCCGAGGCCGCTCAATTGGTCGTAGACAGCTCTAGCACCGCTTCAAGGCCAGTACGCGCTGTCCCCCGCGTTTTAACCGCCAAGGGGATTACTCCCTAGTCTCCAGGCACGTGTCAGATATATACATCCTGTGAT DNA 2: ATCACAGGATGTATATATCTGACACGTGCCTGGAGACTAGGGAGTAATCCCCTTGGCGGTTAAAACGCGGGGGACAGCGCGTACTGGCCTTGAAGCGGTGCTAGAGCTGTCTACGACCAATTGAGCGGCCTCGGCACCGGGATTCTCCAGGAT	0.651 log2 enrichment (bound/unbound, relative to Widom 601)	0.747 log2 enrichment (bound/unbound, relative to Widom 601)
49 (nucleosome, reconstituted with mouse histones H2A, H2B, H3.3 and H4) DNA 1: ATCCTGGAGAATCCCGGTGCCGAGGCCGCTCAATTGGTCGTAGACAGCTCTTCAAGGCCATAAACGCACGTACGCGCTGTCCCCCGCGTTTTAACCGCCAAGGGGATTACTCCCTAGTCTCCAGGCACGTGTCAGATATATACATCCTGTGAT DNA 2: ATCACAGGATGTATATATCTGACACGTGCCTGGAGACTAGGGAGTAATCCCCTTGGCGGTTAAAACGCGGGGGACAGCGCGTACGTGCGTTTATGGCCTTGAAGAGCTGTCTACGACCAATTGAGCGGCCTCGGCACCGGGATTCTCCAGGAT	1.14 log2 enrichment (bound/unbound, relative to Widom 601)	1.11 log2 enrichment (bound/unbound, relative to Widom 601)
57 (nucleosome, reconstituted with mouse histones H2A, H2B, H3.3 and H4) DNA 1: ATCCTGGAGAATCCCGGTGCCGAGGCCGCTCAATTGGTCGTAGACAGCTCTAGCACCGCTCAAGGCCACGTACGCGCTGTCCCCCGCGTTTTAACCGCCAAGGGGATTACTCCCTAGTCTCCAGGCACGTGTCAGATATATACATCCTGTGAT DNA 2: ATCACAGGATGTATATATCTGACACGTGCCTGGAGACTAGGGAGTAATCCCCTTGGCGGTTAAAACGCGGGGGACAGCGCGTACGTGGCCTTGAGCGGTGCTAGAGCTGTCTACGACCAATTGAGCGGCCTCGGCACCGGGATTCTCCAGGAT	0.552 log2 enrichment (bound/unbound, relative to Widom 601)	0.504 log2 enrichment (bound/unbound, relative to Widom 601)
7 (nucleosome, reconstituted with mouse histones H2A, H2B, H3.3 and H4) DNA 1: ATCCTGGAGTCAAGGCCAGCCGAGGCCGCTCAATTGGTCGTAGACAGCTCTAGCACCGCTTAAACGCACGTACGCGCTGTCCCCCGCGTTTTAACCGCCAAGGGGATTACTCCCTAGTCTCCAGGCACGTGTCAGATATATACATCCTGTGAT DNA 2: ATCACAGGATGTATATATCTGACACGTGCCTGGAGACTAGGGAGTAATCCCCTTGGCGGTTAAAACGCGGGGGACAGCGCGTACGTGCGTTTAAGCGGTGCTAGAGCTGTCTACGACCAATTGAGCGGCCTCGGCTGGCCTTGACTCCAGGAT	2.59 log2 enrichment (bound/unbound, relative to Widom 601)	2.08 log2 enrichment (bound/unbound, relative to Widom 601)
